# “And” between values parts separate entries of the source, which are not always exact repeats. Equal entries are not always repeated. Results filed as inconclusive are left out. The source made the active and inactive calls.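 Rule for the calls, unless noted: active = normalized viability below 100% at a tested concentration; inactive = the rest.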
# How the values were obtained:
# [1] = viability loss in pontine glioma line – cell-based, SU-DIPG-XXV, MIPE5.0, CellTiter-Glo, qHTS, dose response (AID 1347065; cut-off not given, nearly all actives have AC50 up to about 26 µM;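 note: cells exposed to compound for 48 hours before ATP readout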); conditions: CellTiter-Glo ATP luminescence
# [2] = growth inhibition of DIPG cells – cell-based, MIPE4.0 library, CellTiter-Glo luminescence, qHTS (AID 1347066; cut-off not given, nearly all actives have AC50 up to about 30 µM;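 note: cells exposed to compound for 48 hours before readout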); conditions: SU-DIPG-VI viability, CellTiter-Glo ATP luminescence
# [3] = growth inhibition of DIPG cells – cell-based, MIPE5.0 library, qHTS (AID 1347068; cut-off not given, nearly all actives have IC50 up to about 30 µM); conditions: SU-DIPG-XXV viability
# [4] = viability loss with induced miR-34 in A549 – imaging, A549 dox-inducible miR-34, nuclei and caspase counts, primary screen (AID 1347080;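 active = compounds whose cell count with miR-34 switched on is under 0.7 times the count with it off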); conditions: A549 miR-34 inducible, Hoechst nuclei count, 48 h
# [5] = blockers of cellular phospholipid synthesis – cell-based, LOPAC library, screen 4, primary screen (AID 1347384; call rule not given here); conditions: animal cells, phospholipid biosynthesis inhibition screen; at 10 µM
# [6] = MELAS cybrid and Rieske KO viability enhancers – cell-based, MELAS cybrids, Rieske KO mouse fibroblasts, CellTiter-Glo, primary screen (AID 1508586;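 active = mean z-score across replicates of 1.96 or higher in either the MELAS or the Rieske mutant cell line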;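 note: z relative to plate mean and SD of compound and empty wells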); conditions: low glucose
# [7] = molecular target: NAD(+) hydrolase SARM1 (Homo sapiens) (UniProt Q6SZW1); test: blocking NAD cleavage by SARM1 SAM-TIR – cell lysate, NAD-Glo luminescence (AID 1508614;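 active = compound whose remaining NAD level is above about 45 nM, limit read from the data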;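 note: higher remaining NAD means stronger inhibition of SARM1 NADase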); conditions: SAM-TIR HEK293T lysate NADase, at 1 µM, stronger effect = higher value
# Chain of NAD(+) hydrolase SARM1 (Homo sapiens) (Q6SZW1 whole entry, looked up, the tested form may be a part): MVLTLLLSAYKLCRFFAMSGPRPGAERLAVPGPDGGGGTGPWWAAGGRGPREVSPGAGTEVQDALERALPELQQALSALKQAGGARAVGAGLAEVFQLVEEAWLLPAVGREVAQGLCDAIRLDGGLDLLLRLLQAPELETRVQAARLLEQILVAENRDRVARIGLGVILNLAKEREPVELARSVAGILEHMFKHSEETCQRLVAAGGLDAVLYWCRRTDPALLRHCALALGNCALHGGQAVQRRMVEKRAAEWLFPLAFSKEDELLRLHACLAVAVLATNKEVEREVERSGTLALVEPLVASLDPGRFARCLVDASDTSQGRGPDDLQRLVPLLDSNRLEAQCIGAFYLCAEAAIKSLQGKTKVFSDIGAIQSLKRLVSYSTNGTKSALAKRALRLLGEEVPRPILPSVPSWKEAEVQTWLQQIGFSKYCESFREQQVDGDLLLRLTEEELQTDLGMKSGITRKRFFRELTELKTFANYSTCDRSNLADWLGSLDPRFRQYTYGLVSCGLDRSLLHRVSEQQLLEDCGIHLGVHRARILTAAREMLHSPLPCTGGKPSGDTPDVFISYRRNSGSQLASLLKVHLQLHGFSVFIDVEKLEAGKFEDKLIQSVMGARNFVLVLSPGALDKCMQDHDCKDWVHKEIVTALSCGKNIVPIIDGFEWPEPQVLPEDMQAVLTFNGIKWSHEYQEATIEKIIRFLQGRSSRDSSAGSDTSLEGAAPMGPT
# [8] = molecular target: Mitogen-activated protein kinase 7 (Homo sapiens) (UniProt Q13164); test: Gal4-ERK5 driven luciferase induction – cell-based, HTS, primary screen (AID 1508626;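 active = luciferase signal above three times the same-plate solvent-only control wells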;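 note: luciferase driven by Gal4-ERK5 fusion binding five Gal4 sites before minimal TATA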); conditions: HeLa Gal4-ERK5 transactivation, 18 h, at 5 µM, stronger effect = higher value
# Chain of Mitogen-activated protein kinase 7 (Homo sapiens) (Q13164 whole entry, looked up, the tested form may be a part): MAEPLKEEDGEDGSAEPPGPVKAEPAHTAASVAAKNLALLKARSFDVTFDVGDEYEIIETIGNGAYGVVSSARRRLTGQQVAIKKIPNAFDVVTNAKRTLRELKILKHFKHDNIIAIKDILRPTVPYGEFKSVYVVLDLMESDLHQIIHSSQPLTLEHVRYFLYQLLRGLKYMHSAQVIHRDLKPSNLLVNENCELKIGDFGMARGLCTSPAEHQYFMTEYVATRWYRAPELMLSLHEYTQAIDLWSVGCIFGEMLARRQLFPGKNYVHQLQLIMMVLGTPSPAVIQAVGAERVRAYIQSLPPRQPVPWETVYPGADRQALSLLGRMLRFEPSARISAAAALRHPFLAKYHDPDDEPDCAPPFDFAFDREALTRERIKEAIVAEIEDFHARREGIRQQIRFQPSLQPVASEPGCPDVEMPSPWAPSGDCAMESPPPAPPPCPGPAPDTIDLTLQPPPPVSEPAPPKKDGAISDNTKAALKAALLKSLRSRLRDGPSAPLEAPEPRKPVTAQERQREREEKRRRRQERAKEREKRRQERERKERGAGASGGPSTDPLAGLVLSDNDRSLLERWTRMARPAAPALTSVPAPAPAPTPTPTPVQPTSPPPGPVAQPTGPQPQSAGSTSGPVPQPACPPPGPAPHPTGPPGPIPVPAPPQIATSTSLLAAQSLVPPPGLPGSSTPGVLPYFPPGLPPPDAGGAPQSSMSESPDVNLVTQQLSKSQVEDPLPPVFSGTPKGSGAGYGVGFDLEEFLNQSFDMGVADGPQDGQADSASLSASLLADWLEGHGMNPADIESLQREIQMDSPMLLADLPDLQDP
# [9] = galactose survival enhancers in mitochondrial complex I cybrids – cell-based, galactose medium, ATP luminescence, primary screen (AID 1645843;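 active = z-score of at least 1.8 in each of two replicates, scored against plate mean and spread of sample wells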;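 note: positive z means more ATP and so rescue of galactose-driven cybrid death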); conditions: complex I mutant cybrid cells, 72 h, stronger effect = higher value
# [10] = JHH-DIPG-1 glioma cell viability, MIPE5.0 library, CellTiter-Glo luminescence, qHTS (AID 1347067; cut-off not given, nearly all actives have AC50 up to about 26 µM;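 note: cells exposed to compound for 48 hours before readout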); conditions: JHH-DIPG-1 glioma viability, CellTiter-Glo ATP luminescence
# [11] = chitosan synthesis blockers in C. neoformans – flow cytometry, Cibacron Brilliant Red staining (AID 1347148; call rule not given here;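 note: compound exposure lasted three days at 37 degrees C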); conditions: Cryptococcus neoformans chitosan, stronger effect = lower value; at 10 µM unless noted
# [12] = compounds altering HSF1 focus formation in cells – imaging, Selleck Cancer Library (AID 1347162; in the data active = plate-normalised HSF1 focus index below about 0.46); conditions: human cells, HSF1 nuclear foci imaging, at 10 µM; SSMD: measured here: HSF1 foci SSMD mean; cell count: measured here: cell number; plate-normalised HSF1 focus index: stronger effect = lower value
# [13] = drug combination growth inhibition, ovarian cancer – cell-based, oncology-focused library, rucaparib conditional, profiling panel (AID 1508598); conditions: patient-derived ovarian cancer cells, CellTiter-Glo viability, 144 h, stronger effect = lower value
# [14] = stronger effect = lower value, cell number ratio, induced over uninduced
# [15] = measured here: relative caspase fold change +Dox/-Dox
# [16] = measured here: total cells with miR-34 induction, stronger effect = lower value
# [17] = measured here: total cells without miR-34 induction
# [18] = MELAS cybrid survival, CellTiter-Glo 48 h, stronger effect = higher value
# [19] = Rieske KO mouse fibroblast survival, CellTiter-Glo 72 h
compound,measurement,setting,value
CC(=O)O[C@]1(C(C)=O)CC[C@H]2[C@@H]3C=C(Cl)C4=CC(=O)[C@@H]5C[C@@H]5[C@]4(C)[C@H]3CC[C@@]21C,AC50,[1],33.2 µM (active)
same,outcome,[2],inactive
same,outcome,[3],inactive
same,fold change,[4]; [14],0.956 (inactive) and 0.85 (inactive)
same,fold change,[4]; [15],1.52 and 2.1
same,cell count,[4]; [16],8890 and 7970
same,cell count,[4]; [17],9300 and 9380
same,outcome,[5],inactive
same,z-score,[6]; [18],-0.4 (inactive)
same,z-score,[6]; [19],-0.158
same,remaining NAD,[7],10 nM (inactive)
same,luciferase signal,[8],52 AU (inactive)
same,z-score,[9],1.89 (inactive) and 0.36 (inactive)
C#C[C@]1(O)CC[C@H]2[C@@H]3CCc4cc(O)ccc4[C@H]3CC[C@@]21C,AC50,[1],13.2 µM (active)
same,outcome,[2],inactive
same,z-score,[6]; [18],1.16 (inactive)
same,z-score,[6]; [19],0.428
same,remaining NAD,[7],10 nM (inactive)
same,luciferase signal,[8],76 AU (inactive)
CN(Cc1cnc2nc(N)nc(N)c2n1)c1ccc(C(=O)N[C@@H](CCC(=O)O)C(=O)O)cc1,AC50,[1],0.417 µM (active)
same,outcome,[10],inactive
same,outcome,[3],inactive
same,fold change,[4]; [14],1.49 (inactive) and 1.21 (inactive) and 1.07 (inactive)
same,fold change,[4]; [15],1.22 and 0.656 and 1.41
same,cell count,[4]; [16],2980 and 3110 and 5280
same,cell count,[4]; [17],2000 and 2580 and 4920
same,fold fluorescence,[11],3.97 [at 117.8 µM] (inactive)
same,SSMD,[12],2.25
same,cell count,[12],7580
same,plate-normalised HSF1 focus index,[12],1.08 (inactive)
same,outcome,[5],inactive
same,z-score,[6]; [18],1.68 (inactive)
same,z-score,[6]; [19],-0.369
same,viability,"[13]; at 0.000305 µM, OCI-C5x cells, with rucaparib 10 µM, 100% = cells with rucaparib alone",110% (inactive)
same,viability,"[13]; at 0.000305 µM, OCI-C5x cells, without rucaparib",111% (inactive)
same,viability,"[13]; at 0.000305 µM, OCI-P5x cells, with rucaparib 20 µM, 100% = cells with rucaparib alone",113% (inactive)
same,viability,"[13]; at 0.000305 µM, OCI-P5x cells, without rucaparib",112% (inactive)
same,viability,"[13]; at 0.00122 µM, OCI-C5x cells, with rucaparib 10 µM, 100% = cells with rucaparib alone",104% (inactive)
same,viability,"[13]; at 0.00122 µM, OCI-C5x cells, without rucaparib",91.8% (active)
same,viability,"[13]; at 0.00122 µM, OCI-P5x cells, with rucaparib 20 µM, 100% = cells with rucaparib alone",111% (inactive)
same,viability,"[13]; at 0.00122 µM, OCI-P5x cells, without rucaparib",109% (inactive)
same,viability,"[13]; at 0.00488 µM, OCI-C5x cells, with rucaparib 10 µM, 100% = cells with rucaparib alone",113% (inactive)
same,viability,"[13]; at 0.00488 µM, OCI-C5x cells, without rucaparib",106% (inactive)
same,viability,"[13]; at 0.00488 µM, OCI-P5x cells, with rucaparib 20 µM, 100% = cells with rucaparib alone",111% (inactive)
same,viability,"[13]; at 0.00488 µM, OCI-P5x cells, without rucaparib",111% (inactive)
same,viability,"[13]; at 0.0195 µM, OCI-C5x cells, with rucaparib 10 µM, 100% = cells with rucaparib alone",105% (inactive)
same,viability,"[13]; at 0.0195 µM, OCI-C5x cells, without rucaparib",103% (inactive)
same,viability,"[13]; at 0.0195 µM, OCI-P5x cells, with rucaparib 20 µM, 100% = cells with rucaparib alone",103% (inactive)
same,viability,"[13]; at 0.0195 µM, OCI-P5x cells, without rucaparib",105% (inactive)
same,viability,"[13]; at 0.0781 µM, OCI-C5x cells, with rucaparib 10 µM, 100% = cells with rucaparib alone",59.6% (active)
same,viability,"[13]; at 0.0781 µM, OCI-C5x cells, without rucaparib",35.7% (active)
same,viability,"[13]; at 0.0781 µM, OCI-P5x cells, with rucaparib 20 µM, 100% = cells with rucaparib alone",110% (inactive)
same,viability,"[13]; at 0.0781 µM, OCI-P5x cells, without rucaparib",98.3% (active)
same,viability,"[13]; at 0.313 µM, OCI-C5x cells, with rucaparib 10 µM, 100% = cells with rucaparib alone",18.2% (active)
same,viability,"[13]; at 0.313 µM, OCI-C5x cells, without rucaparib",17.2% (active)
same,viability,"[13]; at 0.313 µM, OCI-P5x cells, with rucaparib 20 µM, 100% = cells with rucaparib alone",104% (inactive)
same,viability,"[13]; at 0.313 µM, OCI-P5x cells, without rucaparib",93.3% (active)
same,viability,"[13]; at 1.25 µM, OCI-C5x cells, with rucaparib 10 µM, 100% = cells with rucaparib alone",17.8% (active)
same,viability,"[13]; at 1.25 µM, OCI-C5x cells, without rucaparib",16.5% (active)
same,viability,"[13]; at 1.25 µM, OCI-P5x cells, with rucaparib 20 µM, 100% = cells with rucaparib alone",101% (inactive)
same,viability,"[13]; at 1.25 µM, OCI-P5x cells, without rucaparib",90.7% (active)
same,viability,"[13]; at 5 µM, OCI-C5x cells, with rucaparib 10 µM, 100% = cells with rucaparib alone",27.2% (active)
same,viability,"[13]; at 5 µM, OCI-C5x cells, without rucaparib",26% (active)
same,viability,"[13]; at 5 µM, OCI-P5x cells, with rucaparib 20 µM, 100% = cells with rucaparib alone",94% (active)
same,viability,"[13]; at 5 µM, OCI-P5x cells, without rucaparib",87.3% (active)
same,z-score,[9],-1.06 (inactive) and -0.71 (inactive)
Cc1[nH]c(=O)c(C#N)cc1-c1ccncc1,outcome,[1],inactive
same,outcome,[10],inactive
same,outcome,[3],inactive
same,fold fluorescence,[11],6.33 [at 236.7 µM] (inactive)
same,outcome,[5],inactive
same,z-score,[6]; [18],-0.327 (inactive) and 0.548 (inactive) and 0.108 (inactive)
same,z-score,[6]; [19],0.87 and -0.397 and -0.212
same,remaining NAD,[7],10 nM (inactive)
same,z-score,[9],0.46 (inactive) and 0.67 (inactive) and 0.525 (inactive)
